Experimental data reported in PubChem BioAssay.
Active and inactive are the calls of the source. Unless noted, no rule for the calls is given here.

Experiments:
[1] = system: Wnt5a (protein binding on small-molecule microarray); assay: small molecules binding Wnt5a protein – biophysical, small-molecule microarray, 635/667 nm fluorescence, primary screen (AID 1142); conditions: 635 nm fluorescence, higher = more signal;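 also: fluorescence read at 667 nm with signal to noise per printed feature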
[2] = ATP-based viability of Huh7 replicon cells – cell-based, CellTiter-Glo luminescence, basal, 48 h, cytotoxicity control for HCV replication inhibitor project, primary screen (AID 1143); conditions: higher = more signal, called active from +8 up or from −8 down;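 also: Huh7 hepatoma cells carrying a hepatitis C replication reporter with no stimulus; test concentration not given here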
[3] = Pseudomonas biofilm growth suppression – PAO1 strain, BacTiter-Glo luminescence, LB-PBS, primary screen (AID 1144); conditions: P. aeruginosa PAO1 biofilm, 12 h, higher = more signal
[4] = basal CRE-LacZ reporter activity in PC12 – cell-based, unstimulated, primary screen (AID 1145); conditions: no forskolin, luminescence, 4.5 h, higher = more signal, called active from +8 up or from −8 down
[5] = forskolin-driven CRE-LacZ activity in PC12 – cell-based, CRE-LacZ reporter, forskolin-stimulated, primary screen (AID 1146); conditions: luminescence, 4.5 h, higher = more signal, called active from +8 up or from −8 down;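 also: PC12 cells with 6xCRE LacZ reporter stimulated by forskolin 10 µM; beta-galactosidase reporter signal reflecting CREB driven transcription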
[6] = target: Streptavidin (Streptomyces avidinii) (UniProt P22629); assay: compounds binding control protein streptavidin – biophysical, small-molecule microarray, 635/667 nm fluorescence, artefact control for SMM compound annotation, primary screen (AID 1147); conditions: higher = more signal;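 also: signal reflects streptavidin binding to arrayed compounds as a control protein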
Chain of Streptavidin (Streptomyces avidinii) (P22629 whole entry, looked up): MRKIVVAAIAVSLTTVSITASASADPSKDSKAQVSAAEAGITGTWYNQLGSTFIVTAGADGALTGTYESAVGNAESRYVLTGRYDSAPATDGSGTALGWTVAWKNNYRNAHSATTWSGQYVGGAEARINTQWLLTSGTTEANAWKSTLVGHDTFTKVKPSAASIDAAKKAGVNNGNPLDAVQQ

[7] = probe aInhba binding on compound microarray – biochemical, small-molecule microarray, 635/667 nm fluorescence, primary screen (AID 1148); conditions: higher = more signal;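 also: score merges 667nm spot fluorescence with signal-to-noise for antibody binding to printed compounds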
Torsin-1A (Homo sapiens) [8] = target: Torsin-1A (Homo sapiens) (UniProt O14656); assay: TOR1A wild-type binding on microarray – cell lysate, small-molecule microarray, lysate, 635/667 nm, primary screen (AID 1149); conditions: COS7 hTOR1A-WT lysate, 635 nm fluorescence, higher = more signal
Chain of Torsin-1A (Homo sapiens) (O14656 whole entry, looked up): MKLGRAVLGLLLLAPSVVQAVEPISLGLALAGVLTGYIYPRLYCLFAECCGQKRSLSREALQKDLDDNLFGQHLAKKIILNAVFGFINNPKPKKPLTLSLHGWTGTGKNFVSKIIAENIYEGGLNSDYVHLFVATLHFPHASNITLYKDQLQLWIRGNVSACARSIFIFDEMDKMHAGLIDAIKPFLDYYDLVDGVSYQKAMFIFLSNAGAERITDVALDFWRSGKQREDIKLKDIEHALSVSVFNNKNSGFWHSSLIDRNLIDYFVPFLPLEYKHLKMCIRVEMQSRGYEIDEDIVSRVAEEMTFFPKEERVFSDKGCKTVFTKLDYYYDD

Torsin-1A (Homo sapiens) [9] = target: Torsin-1A (Homo sapiens) (UniProt O14656); assay: torsin A mutant lysate binding on microarrays – cell lysate, small-molecule microarray, COS7 lysate, 635/667 nm fluorescence, primary screen (AID 1150); conditions: COS7 hTOR1A mutant lysate, 635 nm fluorescence, higher = more signal;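 also: score pools 667 nm emission and signal to noise measuring lysate protein binding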
[10] = system: Sonic hedgehog protein (Shh); assay: Sonic hedgehog microarray binding compounds – biochemical, small-molecule microarray, 635/667 nm fluorescence, primary screen (AID 1151); conditions: 635 nm fluorescence, higher = more signal;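 also: Shh protein binding to compounds spotted on small-molecule microarray slides; score combines spot fluorescence intensity with signal-to-noise across triplicate slides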

Structure (SMILES)	composite z-score [1]	z-score [2]	z-score [3]	z-score [4]	z-score [5]	composite z-score [6]	composite z-score [7]	composite z-score (Torsin-1A (Homo sapiens) [8])	composite z-score (Torsin-1A (Homo sapiens) [9])	composite z-score [10]
COC(=O)c1c2oc(c1C(=O)OC)C(=O)N[C@H](Cc1ccccc1)Cn1cc(nn1)C1(CCCCC1)NC(=O)N[C@H](CO)CC2	0.075	0.0261 (inactive)	-0.72 (inactive)	8.64 (active)	0.334 (inactive)	-0.626	0.161	0.3	0.29	1.52
O=C(N1CCOCC1)[C@]1(CCS(=O)(=O)c2ccccc2)N=C(c2ccc(OCCCO)cc2)O[C@@H]1c1ccccc1	0.308	-2.3 (inactive)	0.863 (inactive)	1.1 (inactive)	0.711 (inactive)	0.947	0.212	0.46	0.77	-0.19
CC(=O)NCCCC[C@@H]1NC(=O)[C@H]2C[C@@H](C(=O)NCCCCCN)[C@@H](c3ccc(O)cc3)N2C1=O	0.0662	0.0104 (inactive)	0.447 (inactive)	-0.0038 (inactive)	0.126 (inactive)	0.947	-0.0658	0.274	0.568	1.01
Cc1ccc(S(=O)(=O)N2[C@@H](c3ccccc3)C(C(=O)O)=CC[C@H]2c2ccc(F)cc2)cc1	0.148	-1.85 (inactive)	-0.8 (inactive)	-0.676 (inactive)	0.398 (inactive)	1.4	0.0403	1.33	1.64	0.193
COC(=O)C(CC#Cc1ccc2c(c1)[C@]1(C(=O)N2)[C@H](c2ccc(OCCO)cc2)N2[C@H](c3ccccc3)[C@H](c3ccccc3)OC(=O)[C@H]2[C@@H]1C(N)=O)C(=O)OC	-0.0885	-2.24 (inactive)	-0.287 (inactive)	-0.0246 (inactive)	0.0658 (inactive)	1.42	-0.0719	0.598	-0.127	-0.315
C[C@]1(C(=O)NC2CC2)c2ccccc2C(=O)N(Cc2cc(F)cc(C(F)(F)F)c2)[C@H]1c1ccc(CO)cc1	-0.76	-2.15 (inactive)	-1.05 (inactive)	0.764 (inactive)	0.864 (inactive)	-0.827	-0.242	-2.36	0.416	1.62
COc1ccc(C(O)C2C=CC3C(=O)N(c4ccccc4)C(=O)C3N2Nc2ccccc2F)c2ccccc12 (stereo not given)	0.936	-0.225 (inactive)	-1.21 (inactive)	0.629 (inactive)	-0.813 (inactive)	2.38	1.11	0.163	0.273	0.824
C=CCC(OC(C)=O)[C@@H]1[C@@H](N(Cc2cccc3ccccc23)C(=O)c2ccc(C)cc2)c2cc(OCCCO)ccc2N1C(=O)Cc1ccc2ccccc2c1 (stereo not given in full)	0.245	-0.72 (inactive)	-0.234 (inactive)	1.46 (inactive)	-0.0127 (inactive)	0.652	-0.101	0.125	-0.564	-0.0314
O=C1OCCC/C=C\[C@H]2OC34C=CCN(Cc5ccccc5)C(=O)[C@H]3N(CCO)C(=O)[C@@H]4C12 (stereo not given in full)	0.0691	0.347 (inactive)	-1.38 (inactive)	-0.0899 (inactive)	-0.0501 (inactive)	-1.06	0.225	1.3	0.232	1.87
COc1ccc([Si](C)(C)[C@H]2[C@H](CC(=O)N(CCO)Cc3ccccc3)O[C@@]3(C(=O)N(Cc4ccc(N5C(=O)c6cccc7cccc5c67)cc4)c4ccccc43)[C@@H]2C)cc1	0.954	-4.47 (inactive)	0.278 (inactive)	0.353 (inactive)	-0.429 (inactive)	0.555	0.545	-0.237	0.454	2.17
CC(C)N1CC=CC23O[C@@H]4/C=C\CCCOC(=O)C4[C@H]2C(=O)N(C(C)CO)[C@@H]3C1=O (stereo not given in full)	-0.603	0.282 (inactive)	-2.11 (inactive)	-1.58 (inactive)	-0.869 (inactive)	-0.938	-0.176	-2.23	-0.913	-0.413
O=C1O[C@H](c2ccccc2)[C@H](c2ccccc2)N2[C@H]1[C@@H](C(=O)N1CCN(c3ncccn3)CC1)[C@]1(C(=O)Nc3ccc(C#CC4(O)CCCCCC4)cc31)[C@H]2c1ccc(O)cc1	0.675	-2.43 (inactive)	-0.759 (inactive)	-0.258 (inactive)	-0.296 (inactive)	-0.0103	0.096	0.574	0.0774	1.93
O=C1O[C@H](c2ccccc2)[C@H](c2ccccc2)N2[C@H]1[C@@H](C(=O)O)[C@]1(C(=O)Nc3ccccc31)[C@H]2c1ccc(OCCO)cc1	-0.0515	0.234 (inactive)	-0.369 (inactive)	0.739 (inactive)	0.727 (inactive)	1.08	-0.0468	0.658	-0.283	0.98
CC(C)(C)OC(=O)CC[C@@]1(C(=O)N2CCOCC2)N=C(c2ccc(OCCCO)cc2)O[C@@H]1c1ccccc1CN=[N+]=[N-]	1.14	-0.435 (inactive)	-0.202 (inactive)	0.311 (inactive)	-0.0177 (inactive)	1.05	0.529	0.401	2.23	-0.33
CCCCCCc1nc(Cc2cc(OC)c(OC)c(OC)c2)c(C)c2c1[Si](C(C)C)(C(C)C)OC2	0.0854	-3.36 (inactive)	-1.44 (inactive)	0.367 (inactive)	-0.634 (inactive)	-0.0336	0.0275	0.246	0.0486	0.372
O=C1C2C=CC(C(O)C(c3ccccc3)c3ccccc3)N(Nc3ccccc3F)C2C(=O)N1c1ccccc1 (stereo not given)	0.739	-1.16 (inactive)	0.712 (inactive)	2.73 (inactive)	0.993 (inactive)	1.58	0.0183	1.02	0.895	0.868
CO[C@H]1O[C@H](CO)[C@@H](OC(=O)Nc2cccc(F)c2)[C@H](OC(=O)Nc2ccc3c(c2)OCO3)[C@@H]1OC(=O)Nc1ccc2c(c1)OCO2	0.22	-3.26 (inactive)	0.221 (inactive)	-0.207 (inactive)	-0.41 (inactive)	0.438	0.0471	1.17	1.21	0.519
CCCN1C(=O)[C@@]2(c3ccc([N+](=O)[O-])cc3)CC(=O)N(C3CCCCC3)[C@@H]2c2ccc(CO)cc21	0.0899	0.677 (inactive)	-0.0723 (inactive)	0.389 (inactive)	-0.131 (inactive)	-0.397	-0.168	0.515	-0.187	1.08
CCCCN1CC=CC23O[C@@H]4C=CCCOC(=O)C4[C@H]2C(=O)N(CCO)[C@@H]3C1=O (stereo not given in full)	-0.213	0.142 (inactive)	-0.892 (inactive)	-1.45 (inactive)	-0.34 (inactive)	-0.434	-0.0405	-0.856	-0.508	1.71
COC(=O)C1=CC(c2ccc(CO)cc2)=CC(C2CC2)N(Cc2cc3c(cc2Br)OCO3)C=C1C(=O)OC (stereo not given)	0.92	-3.35 (inactive)	0.754 (inactive)	-0.904 (inactive)	-0.5 (inactive)	1.52	0.225	0.312	0.832	1.21
C=C(C(=O)CC[C@@H](OC(=O)c1ccccc1-c1ccccc1C(=O)O)c1ccc(OCCO)cc1)C(C)C	1.04	0.0006 (inactive)	-0.367 (inactive)	3.88 (inactive)	2.07 (inactive)	0.0206	-0.0468	-0.13	0.261	2.1
Cc1ccc(S[C@]2(C(=O)NCC(C)C)CC(=O)N(C(C)C)[C@@H]2c2ccc(CO)cc2I)cc1	0.241	-1.44 (inactive)	0.502 (inactive)	0.0909 (inactive)	0.205 (inactive)	-0.807	-0.173	-0.782	-0.607	-1.07
